# Screening results deposited in PubChem BioAssay by National Center for Advancing Translational Sciences (NCATS).
# Shown are actives, neighbours in structure and some others; about 21% of the full set was active somewhere.
# CHX counter = affects cycloheximide protein synthesis inhibition readout, counter-screen; cell reporter, cycloheximide protein synthesis inhibition counterscreen; max response, %; actives 12% (n = 300,000); AID 2314; in the data active = max response mostly above about 13%, no sharp cut-off; inactive = mostly below about 14%; note: read at 38.3 µM for the half of the compounds with a filed dose; 0% is about no effect
# Shiga inhibitor = Shiga toxin inhibition. AID 2315. Vero cells, Shiga toxin protein synthesis inhibition reporter. actives 9.2% (n = 290,000). inhibition, % at 38.7 µM; in the data active = inhibition mostly above about 28%, no sharp cut-off; inactive = mostly below about 43%; note: 0% is about no effect
# Pf growth 48h = inhibits P. falciparum growth in the first generation, 48 h; P. falciparum luciferase growth in erythrocytes, 48 h; Potency, µM (titrated, usually from 28.7 µM), without a hit: at the highest dose activity change, negative = inhibition, most hits filed as inhibitors; actives 5.9% (n = 310,000); note: potency is the fitted concentration of half-maximal effect; % is set by controls: 0 for no effect and ±100 for the full control effect
#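 Compounds are pin-transferred into medium, infected erythrocytes (2% hematocrit, 0.1% parasitemia final) are added, and plates sit one parasite generation at 37 C in 5% CO2. Detection reagent is then added and luminescence measured.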
# HCMV antiviral = human cytomegalovirus inhibition. HFF cells, HCMV-luciferase reporter, 72 h; active compounds read low. activity change, negative = inhibition, % at 57.5 µM. AID 1259415. actives 4.5% (n = 410,000); in the data active = activity change below about -60%; inconclusive = no clear call, values can overlap the other calls; inactive = above about -39%; note: % is set by controls: 0 for no effect and ±100 for the full control effect
#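 Two-dose cell screen: HFF monolayers treated with compounds and infected with luciferase-expressing HCMV at 1 PFU/cell, 72 h at 37C, then lysed for luciferase measurement.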
# HCV inh = HCV inhibition. Huh7.5.1 HCVcc-Cre infection, luciferase reporter, 44 h. actives 3.4% (n = 340,000). Potency, µM (doses to about 41.8 µM), for inactives: at the top dose activity change, negative = inhibition, most hits filed as inhibitors; note: potency is the fitted concentration of half-maximal effect; % is set by controls: 0 for no effect and ±100 for the full control effect
#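 1,000 cells/well; 4 h culture; + compound; + HCVcc-Cre (~0.5 moi); 44 h; luciferase substrate, RT 15 min; read 15 sec.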
# Pf growth 96h = P. falciparum growth inhibition at 96 hours; Potency, µM (highest dose often 28.7 µM), for inactives: at the top dose activity change, negative = inhibition, hits mostly inhibitors; P. falciparum luciferase reporter growth, 96 h; actives 6.9% (n = 320,000); note: potency is the fitted concentration of half-maximal effect; % is set by controls: 0 for no effect and ±100 for the full control effect
#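 Erythrocytes infected with luciferase-expressing P. falciparum were dispensed at 2% hematocrit and 0.05% parasitemia (final), then incubated with compounds 96 hours at 37 C in 5% CO2. Luminescence after detection reagent addition reported growth.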
# Active calls of the source: *; ? = inconclusive; . = no result shown; + = active, no number. Unless noted, calls come from the whole dose curve; as a rule, active = well fitted inhibition curve with a large enough effect; inconclusive = small, poorly fitted or top-dose-only effect, or another doubt; inactive = no such curve, though single readings can be large or run the other way.
SMILES,CHX counter,Shiga inhibitor,Pf growth 48h,HCMV antiviral,HCV inh,Pf growth 96h
O=[N+]([O-])/C=C/c1cc2ccccc2[nH]1,-6,-12,?,3,-7%,?
CCOc1ccc(NC(=O)CN(C)C(=O)CSCc2cccc(C)c2)cc1OCC,.,.,?,1,?,15µM*
Cc1ccc2cc(CN(CCN3CCOCC3)C(=O)NCc3ccccc3)c(=O)[nH]c2c1C,-6,-9,?,-21,15%,?
O=C1CC(/C=C/c2ccccc2)=Nc2ccccc2N1,30*,58*,73%,-23,-29%,17%
COCn1c(-c2ccc(OC)cc2)nc2ccccc21,51*,+,164%,78,4%,?
O=C(NNc1nc2cc3c(cc2s1)OCO3)c1ccccc1,61*,90*,64%,119,2%,53%
S=C(NCCc1ccccc1)N1CCN(C23CC4CC(CC(C4)C2)C3)CC1,-5,-6,9.3µM*,-34,?,89%
CCc1cc(=O)oc2c(CNCc3c(F)cccc3Cl)c(O)ccc12,-3,11,9.3µM*,-30,-18%,?
O=C(CNC(=O)c1ccccc1F)OCC(=O)c1ccc(Cl)s1,16,9,1%,51,11%,21%
CCN(CC)C(=O)c1ccc(-c2nnc(OC)c3ccccc23)cc1,-3,-2,7%,-66*,-1%,0%
COc1ccc(CC(=O)Nc2nc(-c3ccc(OC)c(OC)c3)cs2)cc1OC,-3,25,-18%,-34,5.6µM*,-14%
O=C(Nc1ccc(F)cc1)c1ccccc1Oc1ccc(C(F)(F)F)cc1[N+](=O)[O-],-3,-9,10µM*,-37,11%,-99%
COc1ccc(OCc2nc3ccc(S(=O)(=O)Nc4ccccc4Cl)cc3[nH]2)cc1,-2,-6,4%,-6,-25%,-16%
Cc1cc(C)c[n+](CC(=O)c2ccc(-c3ccccc3)cc2)c1,6,8,?,-77*,?,15µM*
CCOc1ccc(/C=C/C(O)=C2/C(=O)N(C)C3(C)CC2c2ccccc2O3)cc1OC (configuration not stated),-5,-12,6.6µM*,-98*,?,20%
CC(=O)c1ccc(NC(=O)[C@@H]2CCCN2C2=NS(=O)(=O)c3ccccc32)cc1,.,.,14%,-10,9%,-30%
C=CCOc1ccc(CNC(C)(C)C)cc1OC,-1,-4,8%,-1,-1%,-18%
O=C(O)c1ccc(NC(=S)Nc2ccccc2)cc1,16*,-14,49%,-29,8%,82%
COc1cc(OC)cc(C(=O)NC(C(=O)Nc2ccc3c(c2)CCC3)C(C)C)c1 (configuration not stated),.,.,?,26,?,?
NC(CSCC(=O)O)C(=O)O (configuration not stated),5,-4,9%,.,.,5%
Nn1c(SCc2ccc(F)cc2)nnc1-c1ccccn1,34*,68*,58%,12,11%,42%
CCN(Cc1nc(-c2cccc(C)c2)no1)C(=O)c1ccco1,8,35,13%,-6,-27%,6%
O=C(Nc1ccccc1-c1nc2ccccc2s1)c1cccnc1Cl,-2,27,12%,-15,35µM*,20%
CCN1CCCC1CNC(=O)C1CCN(Cc2nc(-c3cccc(Br)c3)oc2C)CC1 (configuration not stated),2,-8,6.6µM*,.,2.5µM*,?
O=C(CNS(=O)(=O)c1cccs1)N1CCc2ccccc2C1,48*,55*,64%,90,0%,0%
SMILES,CHX counter,Shiga inhibitor,Pf growth 48h,HCMV antiviral,HCV inh,Pf growth 96h
COc1cc(C2c3c(c(C)c(C)oc3=O)Oc3c(C)c(C)oc(=O)c32)ccc1OS(=O)(=O)c1ccc(C)cc1,.,.,5.9µM*,7,?,4.7µM*
CCCN(CCC)CCCNC(=O)C1CCC(CNS(=O)(=O)c2cccc3nsnc23)CC1 (configuration not stated),-1,-1,12%,1,10%,?
C#CCOCCOCCOCCNc1nc(N2CCN(C(=O)C(Cc3ccc(O)cc3)n3cc(C(N)C(C)CC)nn3)CC2)nc(N2CCN(C(=O)C(Cc3ccc(O)cc3)n3cc(C(N)C(C)CC)nn3)CC2)n1 (configuration not stated),-2,-17,9.3µM*,-37,22%,9.3µM*
OCCNCCSc1ccc(Cl)cc1,-3,-5,19%,16,0%,53%
CC(=O)Nc1ccc(NS(C)(=O)=O)cc1,-6,-10,.,-8,-8%,4.7µM*
CC(C)c1ccc(NC(=O)c2ccc(NS(C)(=O)=O)cc2)cc1,12,17,9%,-5,6.3µM*,?
O=C(CCN1C(=O)S/C(=C\c2ccccc2)C1=O)N1CCCCC1,27*,75*,-5%,-2,-5%,27%
COc1cc(CC(=O)OCC(=O)c2ccc3c(c2)OCCO3)cc(OC)c1OC,29,21,.,-71*,?,-4%
CCc1ccc(CCC(=O)Nc2ccc(C)cc2C)o1,1,-3,9%,3,-6%,16%
CCCN(C(=O)CSc1nnc(-c2ccncc2)n1CCC)c1c(N)n(Cc2ccccc2)c(=O)[nH]c1=O,.,.,.,32,.,.
CCCc1cc(C(=O)Nc2c(C)nn(Cc3c(Cl)cccc3Cl)c2C)no1,.,.,.,-30,.,.
COC(=O)C1=CN(c2ccc(OC)cc2)C=C(C(=O)OC)C1c1cccc(F)c1,-2,-2,?,-8,?,-6%
COc1cccc(Nc2nc3cc(OC)ccc3cc2C#N)c1,-3,-9,-1%,-29,?,5.2µM*
O=C(CNC(=O)c1ccccc1F)NCCN1C(=O)S/C(=C\c2ccccc2Cl)C1=O,10,-21,8%,-1,-19%,9%
COc1cc(OC)c(OC)cc1/C=N/NC(=O)c1cc(-c2cccn2C)n[nH]1,-2,-19,?,3,10%,?
CCOC(=O)[C@]12CCC=C1N(Cc1ccc3c(c1)OCO3)C(=O)[C@H](CC(=O)NCc1ccccc1)C2,.,.,.,13,.,.
CC(C)C[C@H]1CN(CCCC[C@H]2CNC(=O)C(=O)N2CCc2ccccc2)C(=O)C(=O)N1CCc1ccccc1,.,.,.,-4,.,.
O=C(NCC(=O)N1CCCCCCC1)c1ccc(Cl)cc1,.,.,112%,0,13%,105%
CCOc1ccc(-n2c(SCC(=O)c3ccccc3)nc3c([nH]c4ccccc43)c2=O)cc1,.,.,.,21,.,.
COc1ccc(C(C)(O)c2nc(-c3ccc4ccccc4c3)cs2)cc1 (configuration not stated),.,.,.,-28,.,.
COc1ccc(C(=O)Nc2ccc3nc(SCC(=O)N4CCCC4)sc3c2)cc1,.,.,.,0,.,.
